Assay results as given in PubChem BioAssay (Tox21).
Several values for one entry are separate records, joined by “and”; a condition that tells them apart may be missing. Equal entries are not always repeated. Inconclusive results are not listed. Where a call stands in place of a potency, no number is given. Activity calls are given as the source filed them. Unless noted, the call rests on the fitted dose curve.

How the values were obtained:
[1] = biological target: Acetylcholinesterase (Homo sapiens) (UniProt P22303); experiment: Acetylcholinesterase (AChE) small molecule antagonists: colormetric cell-based qHTS assay (AID 1347395); further: nearly all actives have a fitted effect of over 30% in size; further: potency means the concentration at half of the fitted maximal effect
Acetylcholinesterase (Homo sapiens), sequence (P22303 whole entry, looked up): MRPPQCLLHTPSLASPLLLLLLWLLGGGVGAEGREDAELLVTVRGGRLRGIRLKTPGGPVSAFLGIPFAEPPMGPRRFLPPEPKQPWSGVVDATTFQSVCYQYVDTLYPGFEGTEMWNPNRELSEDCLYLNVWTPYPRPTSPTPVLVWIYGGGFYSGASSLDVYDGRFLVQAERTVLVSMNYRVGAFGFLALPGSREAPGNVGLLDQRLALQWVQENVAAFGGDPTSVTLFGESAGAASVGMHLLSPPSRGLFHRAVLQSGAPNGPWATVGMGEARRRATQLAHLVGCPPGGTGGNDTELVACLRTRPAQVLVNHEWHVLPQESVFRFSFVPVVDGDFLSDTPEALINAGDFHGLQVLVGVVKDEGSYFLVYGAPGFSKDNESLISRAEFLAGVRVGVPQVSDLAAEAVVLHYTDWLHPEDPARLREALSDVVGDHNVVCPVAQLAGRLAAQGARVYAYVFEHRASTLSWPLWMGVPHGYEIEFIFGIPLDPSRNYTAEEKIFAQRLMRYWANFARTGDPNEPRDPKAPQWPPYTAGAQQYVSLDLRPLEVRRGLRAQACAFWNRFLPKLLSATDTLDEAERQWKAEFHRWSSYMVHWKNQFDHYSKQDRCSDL
Outline: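 Colorimetric readout: DTNB quantifies thiocholine from acetylthiocholine hydrolysed by endogenous AChE of SH-SY5Y cells (2,000/well, plated overnight). Compound pretreatment 30 min, substrate incubation 90 min, both 37 C.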

[2] = biological target: Acetylcholinesterase (Homo sapiens) (UniProt P22303); experiment: Acetylcholinesterase (AChE) small molecule antagonists: enzyme-based qHTS assay (AID 1347397); conditions: Potency: AChE enzyme activity inhibition; outcome: AChE enzyme activity inhibition; further: nearly all actives have a fitted effect of over 55% in size; further: potency means the concentration at half of the fitted maximal effect
Outline: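 Absorbance-based detection of thiocholine with DTNB served as the read-out. Recombinant human AChE was exposed to compound for 30 min at RT before a 10 min RT incubation with acetylthiocholine.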

[3] = biological target: Acetylcholinesterase (Homo sapiens) (UniProt P22303); experiment: Acetylcholinesterase (AChE) small molecule antagonists: fluorescence cell-based qHTS assay (AID 1347398); conditions: Potency: AChE activity; outcome: AChE activity; further: nearly all actives have a fitted effect of over 50% in size; further: potency means the concentration at half of the fitted maximal effect
Outline: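 Fluorimetric cell-based assay: intact SH-SY5Y cells, 30 min compound preincubation at 37 C, acetylthiocholine substrate with thiol probe Thiolite Green, 40 min RT development, fluorescence 490/520 nm.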

[4] = biological target: Acetylcholinesterase (Homo sapiens) (UniProt P22303); experiment: Acetylcholinesterase (AChE) small molecule antagonists: enzyme-based qHTS assay with human liver microsomes (AID 1347399); conditions: Potency: qHTS inhibition; outcome: qHTS inhibition; further: nearly all actives have a fitted effect of over 60% in size
Outline: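 Recombinant human AChE (50 mU/mL in the enzyme mix) and human liver microsomes (0.25 mg/mL final) were preincubated with compound and NADPH (0.25 mg/mL final) for 30 min at 37 C. Acetylthiocholine/DTNB was then added; thiocholine was read colorimetrically after 10 min at room temperature.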

[5] = biological target: Aromatase (Homo sapiens) (UniProt P11511); experiment: qHTS assay to identify aromatase inhibitors (AID 743083; active means well fitted curve in the direction sought with a large enough effect in the repeat runs; an effect the other way counts as inactive or inconclusive; further: nearly all actives have a fitted effect of over 55% in size; further: potency means the concentration at half of the fitted maximal effect)
Aromatase (Homo sapiens), sequence (P11511 whole entry, looked up): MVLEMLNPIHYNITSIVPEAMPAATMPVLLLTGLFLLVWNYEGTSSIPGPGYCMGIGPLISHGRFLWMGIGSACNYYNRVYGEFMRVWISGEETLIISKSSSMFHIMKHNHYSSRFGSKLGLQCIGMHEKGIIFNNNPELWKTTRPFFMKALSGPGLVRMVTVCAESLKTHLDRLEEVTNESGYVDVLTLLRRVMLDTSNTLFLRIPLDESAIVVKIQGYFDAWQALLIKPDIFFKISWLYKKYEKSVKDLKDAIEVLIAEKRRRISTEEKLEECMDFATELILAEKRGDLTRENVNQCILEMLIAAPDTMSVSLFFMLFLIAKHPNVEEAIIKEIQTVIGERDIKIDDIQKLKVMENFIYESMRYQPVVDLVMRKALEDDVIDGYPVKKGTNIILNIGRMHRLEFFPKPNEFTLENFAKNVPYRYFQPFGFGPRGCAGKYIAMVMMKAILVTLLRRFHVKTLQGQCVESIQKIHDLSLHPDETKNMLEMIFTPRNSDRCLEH

[6] = biological target: Aryl hydrocarbon receptor (Homo sapiens) (UniProt P35869); experiment: qHTS assay to identify small molecule that activate the aryl hydrocarbon receptor (AhR) signaling pathway (AID 743085; active means well fitted curve in the direction sought with a large enough effect in the repeat runs; an effect the other way counts as inactive or inconclusive;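 further: HG2L7.5c1 human HepG2 liver cells with stably integrated DRE-driven firefly reporter; series mostly up to about 70 µM; nearly all actives have a fitted effect of over 15% in size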)
Aryl hydrocarbon receptor (Homo sapiens), sequence (P35869 whole entry, looked up): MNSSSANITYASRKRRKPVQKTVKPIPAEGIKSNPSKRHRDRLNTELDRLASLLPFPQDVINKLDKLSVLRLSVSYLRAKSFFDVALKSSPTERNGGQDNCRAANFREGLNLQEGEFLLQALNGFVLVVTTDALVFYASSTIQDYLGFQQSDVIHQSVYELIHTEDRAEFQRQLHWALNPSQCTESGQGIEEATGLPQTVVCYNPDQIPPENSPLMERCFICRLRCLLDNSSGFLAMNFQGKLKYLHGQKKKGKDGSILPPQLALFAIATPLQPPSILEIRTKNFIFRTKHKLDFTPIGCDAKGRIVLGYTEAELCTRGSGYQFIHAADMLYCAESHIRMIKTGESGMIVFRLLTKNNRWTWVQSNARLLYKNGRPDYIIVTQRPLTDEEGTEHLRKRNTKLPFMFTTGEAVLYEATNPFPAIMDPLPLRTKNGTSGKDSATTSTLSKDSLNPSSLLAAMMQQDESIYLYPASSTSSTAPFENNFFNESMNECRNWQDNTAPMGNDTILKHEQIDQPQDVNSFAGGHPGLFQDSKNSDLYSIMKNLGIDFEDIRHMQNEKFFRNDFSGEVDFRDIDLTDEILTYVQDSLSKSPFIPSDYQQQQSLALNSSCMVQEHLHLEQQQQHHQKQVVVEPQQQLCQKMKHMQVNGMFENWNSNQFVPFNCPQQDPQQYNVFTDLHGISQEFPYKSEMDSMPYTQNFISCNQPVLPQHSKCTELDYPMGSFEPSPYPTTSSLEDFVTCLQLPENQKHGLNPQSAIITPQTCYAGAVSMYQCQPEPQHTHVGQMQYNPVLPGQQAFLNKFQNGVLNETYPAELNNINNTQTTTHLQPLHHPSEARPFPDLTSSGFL
Outline: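 Luminescence (ONE-Glo) from a dioxin-responsive-element luciferase reporter in HG2L7.5c1 HepG2 cells after 24 hr compound exposure at 37C; viability measured by CellTiter-Fluor fluorescence beforehand.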

[7] = qHTS assay for small molecule agonists of the p53 signaling pathway (AID 651631); further: potency means the concentration at half of the fitted maximal effect; nearly all actives have a fitted effect of over 15% in size
Outline: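 Readout was fluorescence from the LiveBLAzer FRET substrate, applied for 2 h at room temperature after 16 h compound exposure at 37 °C. Cells were the p53RE-bla HCT-116 line, with beta-lactamase driven by p53 response elements.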

Compound	Potency [1]	Potency [2]	Potency [3]	Potency [4]	Potency [5]	Potency [6]	Potency [7]
C[C@]12CCC(=O)C=C1C=C[C@@H]1[C@@H]2CC[C@@]2(C)[C@H]1CC[C@@]21CCC(=O)O1	inactive	inactive	inactive	inactive	–	–	–
CN1Cc2cc(C(=O)N3CCC(C4CCNCC4)CC3)ccc2N[C@@H](CC(=O)O)C1=O	inactive	inactive	inactive	inactive	–	–	–
CCOC(=O)C(=O)CCc1ccccc1	inactive	inactive	inactive	inactive	–	–	–
OCCCCC(O)CO (stereo not drawn)	inactive	inactive	inactive	inactive	–	–	–
CC(Cl)C(Cl)Cl (stereo not drawn)	inactive	inactive	inactive	inactive	–	–	–
O=C(O[C@@H](C(=O)O)[C@@H](OC(=O)c1ccccc1)C(=O)O)c1ccccc1	inactive	inactive	inactive	inactive	–	–	–
CC(C)(O)C(=O)c1ccc(OCCO)cc1	inactive	inactive	inactive	inactive	–	–	–
CC(=O)O[C@]1(C(C)=O)CC[C@H]2[C@@H]3C[C@H](C)C4=CC(=O)CC[C@]4(C)[C@H]3CC[C@@]21C	inactive	inactive	inactive	inactive	–	–	–
CC(=O)Oc1ccc(C2(c3ccc(OC(C)=O)cc3)C(=O)Nc3ccccc32)cc1	inactive	inactive	inactive	inactive	–	–	–
COCCCCCCCCOCCC[Si](C)(O[Si](C)(C)C)O[Si](C)(C)C	inactive	inactive	inactive	inactive	–	–	–
COc1ccc([C@@H]2Sc3ccccc3N(CCN(C)C)C(=O)[C@@H]2OC(C)=O)cc1	inactive	inactive	inactive	inactive	–	–	–
CC(C)OC=O	inactive	inactive	inactive	inactive	–	–	–
CN(C)c1ccc(N=NS(=O)(=O)O)cc1	inactive	inactive	inactive	inactive	–	–	–
CC(C)(C#N)Nc1nc(Cl)nc(NC2CC2)n1	inactive	inactive	inactive	inactive	–	–	–
NC(=O)c1cccc([N+](=O)[O-])c1	inactive	inactive	inactive	inactive	–	–	–
CC(=O)CC(=O)Nc1ccccc1	inactive	inactive	inactive	inactive	–	–	–
O=C(OCC1CO1)C1CCCCC1C(=O)OCC1CO1 (stereo not drawn)	inactive	inactive	inactive	inactive	–	–	–
O=[N+]([O-])c1cc(N(CCO)CCO)ccc1NCCO	inactive	inactive	inactive	inactive	–	–	–
O=C(O)CCCCCCCCCC(=O)O	inactive	inactive	inactive	inactive	–	–	–
CC(=O)CC(=O)c1ccccc1	inactive	inactive	inactive	inactive	–	–	–
CC(C)(C)S	inactive	inactive	inactive	inactive	–	–	–
NC(N)=Nc1nc(CSCC/C(N)=N/S(N)(=O)=O)cs1	inactive	inactive	–	inactive	–	–	–
O=C1OC2(c3ccccc31)c1cc(Br)c(O)c(Br)c1Oc1c2cc(Br)c(O)c1Br	inactive	inactive	inactive	inactive	–	–	–
CC1(C)[C@@H]2CC[C@]3(C2)[C@@H]1C(=O)CCC3(C)C	inactive	inactive	–	inactive	–	–	–
CC(=O)O[C@@H]1CC2C3CCc4cc(OC(=O)c5ccccc5)ccc4C3CCC2(C)[C@H]1OC(C)=O (stereo partly drawn)	inactive	inactive	–	inactive	–	–	–
OC[C@H]1O[C@@H](Oc2ccc(O)cc2)[C@H](O)[C@@H](O)[C@@H]1O	inactive	inactive	inactive	inactive	–	–	–
CN/C(=C\[N+](=O)[O-])NCCSCc1csc(CN(C)C)n1	11.2 µM (active) and 13.8 µM (active)	35.6 µM (active) and 27.5 µM (active)	35.6 µM (active)	inactive	–	–	–
Cc1ccc(N)c([N+](=O)[O-])c1	inactive	inactive	inactive	inactive	inactive	inactive	–
c1cc(OCC2CO2)cc(OCC2CO2)c1 (stereo not drawn)	inactive	inactive	inactive	inactive	38.3 µM (active)	inactive	21.5 µM (active)
